Source: PubChem (National Center for Advancing Translational Sciences (NCATS))
This is a sample that favours compounds with a hit; in the whole collection about 6.5% have one here.
LASV entry inh – qHTS for Inhibitors of binding or entry into cells for Lassa Virus; Lassa virus pseudotype entry inhibition, cell reporter; Potency, µM (titrated, usually from 37.9 µM), inactives show at the highest dose activity change, negative = inhibition, most hits filed as inhibitors; 300,000 compounds, 1.2% hits; AID 540256, 2011; calls by dose curve; tested in HEK293 cells; further: potency means the concentration at half of the fitted maximal effect; nearly all actives have a fitted effect of over 50% in size
FMDV antiviral – High Throughput Screening for Foot and Mouth Disease Virus Antivirals; AID 1159524, 2015; 410,000 compounds, 1.2% hits; FMDV antiviral cell-based qHTS; Potency, µM (highest dose often 57.9 µM), for inactives: top-dose activity change, negative = inhibition, most hits filed as inhibitors; calls by dose curve; tested in HEK293T cells; further: read-out not given here; potency means the concentration at half of the fitted maximal effect; nearly all actives have a fitted effect of over 45% in size
MARV entry inh – qHTS for inhibitors of binding or entry into cells for Marburg Virus; Marburg virus pseudotyped entry inhibition, cell reporter; Potency, µM (top dose mostly 37.8 µM), for inactives: at the highest dose activity change, negative = inhibition, hits mostly inhibitors; 300,000 compounds, 1.8% hits; AID 540276, 2011; calls by dose curve; tested in HEK293 cells; further: potency means the concentration at half of the fitted maximal effect
HCMV antiviral – qHTS Assay for inhibitors of the human cytomegalovirus (HCMV) | AID 1259415, 2018 | HFF cells, HCMV-luciferase reporter, 72 h; active compounds read low | activity change, negative = inhibition, % at 57.5 µM | 410,000 compounds, 4.5% hits; in the data active means activity change below about -60%; inconclusive means no clear call, values can overlap the other calls; inactive means above about -39%
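Luciferase read-out from HCMV-luciferase-infected HFFs (MOI 1 PFU/cell) 72 h post infection at 37C; compounds added after 16 h cell attachment; activity normalized between buffer-only basal and Salinomycin (10uM) inhibitor controls.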
VACV Venus inh – qHTS for Stage-Specific Inhibitors of Vaccinia Orthopoxvirus: Venus Reporter Primary qHTS; Vaccinia virus Venus reporter expression, fluorescence; Potency, µM (doses to about 36.5 µM), without a hit: at the top dose activity change, negative = inhibition, most hits filed as inhibitors; 330,000 compounds, 0.46% hits; calls by dose curve; tested in A549 cells; further: potency means the concentration at half of the fitted maximal effect; nearly all actives have a fitted effect of over 30% in size
Vaccinia mCherry – qHTS for Stage-Specific Inhibitors of Vaccinia Orthopoxvirus: mCherry Reporter Primary qHTS. 310,000 compounds, 0.63% hits. Vaccinia virus mCherry reporter infection, fluorescence. Potency, µM (highest dose often 36.5 µM), for the others: top-dose activity change, negative = inhibition, hits mostly inhibitors; calls by dose curve; tested in A549 cells; further: potency means the concentration at half of the fitted maximal effect; nearly all actives have a fitted effect of over 35% in size
Active calls of the source: *; i = inactive; ? = inconclusive; . = not tested or not shown; + = active, no number; [ ] = dose if it differs, or a comment. On the % scale 0 is the no-effect control and ±100 the full control effect.

SMILES	LASV entry inh	FMDV antiviral	MARV entry inh	HCMV antiviral	VACV Venus inh	Vaccinia mCherry
Cc1ccc(CNC(=O)C2CC3Cn4c(nc5cc6ccccc6cc54)C3N2C)o1 (stereo unspecified)	.	-16%	.	-101*	-15%	i
O=C(Nc1ccc(Cl)c(Cl)c1)c1ccccc1	.	5%	.	2	-24%	-7%
Oc1c(N=Nc2ccccn2)ccc2ccccc12	1.6µM*	-81%	4µM*	-101*	?	?
O=C(Nc1cccc(F)c1)N1C[C@H]2[C@@H](c3ccccc31)[C@H](CO)N2C(=O)c1cccnc1	.	.	.	-4	.	.
O=C(NCC1(N2CCCCC2)CCCC1)c1cnn(-c2nccc(-c3cccs3)n2)c1C1CC1	.	-8%	.	.	10%	-1%
CCC(=O)Nc1c(C#N)c2nc3ccccc3nc2n1-c1ccc(C)cc1	.	?	.	-27	-9%	-6%
COc1ccccc1Cn1c(-c2ccccc2OC)nc2ccccc21	19%	?	3%	-68*	-16%	-24%
NC1=NC(=O)/C(=C/c2ccc(Br)cc2)S1	.	7%	.	-20	.	.
COc1cc2c(cc1OC)CN(C(=O)c1cccc(S(=O)(=O)N3CCc4ccccc43)c1)CC2	4µM*	-34%	4µM*	?	-2%	-29%
CC(=O)ON=C1C=CC(=C(C#N)c2ccccc2)C=C1	.	?	.	-101*	-9%	4%
COc1ccccc1-c1nnc(C2CCN(C(=O)c3cccc(Cl)c3)CC2)o1	-19%[46.1 µM]	-12%	-23%[46.1 µM]	-92*	-8%	-4%
COc1ccc(NC(=O)CC2CCCC2)cc1S(=O)(=O)N1CCCCC1	10µM*	-21%	-1%	-40	-25%	-6%
Nc1ccc(CC(N)c2csc(Nc3ncccn3)n2)cc1 (stereo unspecified)	.	3%	.	-24	?	?
Cc1c(C(=O)NCCCc2ccncc2)cnn1-c1nccc(-c2ccccc2F)n1	.	-20%	.	.	?	?
CC(=O)c1sc(NC(=O)C2(F)C(F)(F)C(F)(F)C(F)(F)C(F)(F)C2(F)F)nc1C	1.6µM*	.	2.6µM*	-98*	?	?
CCCn1c(N)c(C(=O)CSc2nc(C)nc3sc(C)c(C)c23)c(=O)[nH]c1=O	-3%	-13%	-6%	-16	-8%	-15%
COc1cccc(Nc2nccc3[nH]c(-c4cccc(F)c4)cc23)c1	.	.	.	-21	.	.
O=C(Nc1cc(Sc2ccccn2)cc([N+](=O)[O-])c1)c1ccc(Cl)cc1	?	28µM*	?	-18	10µM*	.
Cc1ccc(C(=O)n2c(-c3ccccc3)cnc2SCC(=O)Nc2ccccc2)cc1	1%	0%	?	-74*	-10%	i
CC(=O)C1CCC2C3CCC4CC(O)CCC4(C)C3CC(O)C12C (stereo unspecified)	.	-15%	.	.	-10%	-14%
CCC[n+]1c(/C=C/c2c(OC)cc(OC)cc2OC)ccc2ccccc21	.	.	.	.	106%	10µM*
COC(=O)c1cc(NC(=O)Cn2ncc3c([nH]c4ccccc43)c2=O)cc(C(=O)OC)c1	16%[46.1 µM]	12%	.	13	-6%	2%
Cn1c(=NC(=O)CS(=O)(=O)c2ccccc2)sc2ccccc21	4%	39%	-14%	-16	-9%	i
C=CCNC(=S)NNC(=O)COc1ccc(Br)cc1	7%	-15%	0%	-61*	-11%	-19%
COc1ccc(N2CCN(C(=O)CN(CCc3ccccc3)S(C)(=O)=O)CC2)cc1	?	.	?	-24	?	1.8µM*
SMILES	LASV entry inh	FMDV antiviral	MARV entry inh	HCMV antiviral	VACV Venus inh	Vaccinia mCherry
Cc1cccc(NC(=O)c2c(N)sc3c2CCC(C)C3)c1 (stereo unspecified)	4%[46.1 µM]	42%	?	-29	-6%[7.34 µM]	-5%[7.34 µM]
COc1cccc(NC(=O)CSc2nc(=O)n(Cc3ccncc3)c3c2CCCC3)c1	-3%	-19%	1%	-85*	-3%	-12%
CCN1CCN(C(=O)C2CCN(Cc3nc(-c4cccc(Cl)c4)oc3C)CC2)CC1	.	-14%	3%	-26	-11%	-14%
NC(=O)C1CCN(c2ccc(S(=O)(=O)N3CCC(Cc4ccccc4)CC3)cn2)CC1	?	?	?	-67*	-6%	-6%
O=C(CN1CCC(n2nnc3cc(C(F)(F)F)ccc32)CC1)NCc1cccs1	?	?	2.2µM*	-12	-23%	?
COc1cc(C)c(CN2C[C@H](Sc3nc4ccccc4[nH]3)C[C@H]2C(=O)N(C)C)cc1C	.	-12%	.	.	-20%	i
Cc1ccc(NC(=O)CSc2nc3ccccc3nc2N2CCOCC2)c(C)c1	.	-6%	.	-71*	-5%	i
CC1=CC(C)(C)N=C(Nc2nc(C)c3cc(C)cc(C)c3n2)N1	.	?	.	-97*	.	.
CCOc1ccccc1NC(=O)NCc1noc2ccc(C)cc12	-5%[46.1 µM]	-1%	.	16	-13%	-14%
COc1ccc(OC)c(CN2CCCC(C(=O)c3ccccc3SC)C2)c1 (stereo unspecified)	?	?	2.5µM*	-63*	9%	-21%
Clc1nc(NCc2ccco2)c2[nH]cnc2n1	.	.	.	.	-18%	-8%
CN(C)c1ccc(CNC(=O)c2ccc(Cn3c(SCc4ccccc4)nc4cccnc43)cc2)cc1	.	15%	14%[46.1 µM]	20	-22%	-13%
Cc1c(C(=O)Nc2ccccc2Br)oc2ccc(S(=O)(=O)N3CCCCCC3)cc12	22%[46.1 µM]	7%	.	11	?	?
Cc1ccc2c(C)c3ccc4ccccc4c3c[n+]2c1	-27%	?	?	-95*	-21%	-10%
COc1ccc(/C=C/C(=O)Nc2cccc(S(=O)(=O)N3CCOCC3)c2)cc1OC	?	?	?	4	-23%	-6%
Cc1ccc(NC(=O)CSc2ncc3c(n2)-c2ccc(Cl)cc2N(C)S3(=O)=O)cc1F	25%[46.1 µM]	-16%	.	-16	-8%	-18%
CCCCOc1ccccc1CC1C(=O)Nc2ccc(Br)cc21 (stereo unspecified)	-12%[46.1 µM]	.	?	.	.	.
Cc1ccc(-c2onc(C)c2C)cc1S(=O)(=O)N1CCOc2ccccc21	.	0%	.	+	.	.
